# Several values for one entry are separate records, joined by “and”; a condition that tells them apart may be missing. Equal values may be shown once. Activity calls are given as the source filed them. Rule for the calls: active = hit-call score of the fitted dose curve at least 0.9, where 1 is the maximum; inactive = score below 0.9.
# What was measured:
# [1] = read-out: Transforming growth factor beta 1 (TGFb1), TGFB1 (gene 7040); assay: BSK_KF3CT_TGFb1: BioMAP Diversity Plus: KF3CT Assay for Transforming growth factor beta 1 (TGFb1) Biomarker Activity (AID 2283072); settings: primary human keratinocytes with fibroblasts; actives raise or lower the signal
# Procedure, shortened: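 Signal changes in either direction, relative to DMSO, define activity here. TGF-b1 is read by ELISA from a human keratinocyte-fibroblast co-culture 24 h post-dose.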
# [2] = read-out: C-C motif chemokine 2 (Homo sapiens) (UniProt P13500); assay: BSK_KF3CT_MCP1: BioMAP Diversity Plus: KF3CT Assay for Monocyte Chemoattractant Protein 1 (MCP1/CCL2) Biomarker Activity (AID 2283073); settings: primary human keratinocytes with fibroblasts; actives raise or lower the signal
# Procedure, shortened: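 ELISA read-out of MCP-1, 24 h post-dose, in primary human skin keratinocytes co-cultured with fibroblasts. Parallel SRB staining monitors cytotoxicity; changes fitted both directions relative to DMSO.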
# [3] = read-out: Matrix Metallopeptidase 9 (MMP9), MMP9 (gene 4318); assay: BSK_KF3CT_MMP9: BioMAP Diversity Plus: KF3CT Assay for Matrix Metallopeptidase 9 (MMP9) Biomarker Activity (AID 2283074); settings: primary human keratinocytes with fibroblasts; actives raise or lower the signal;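 for AC50: MMP9 protein level quantified by ELISA in the co-culture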
# Procedure, shortened: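 Human keratinocyte and foreskin fibroblast co-culture exposed to chemicals for 24 h; MMP9 biomarker measured by ELISA, bidirectional fitting relative to DMSO; cytotoxicity tracked by SRB total protein staining in parallel cultures.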
# [4] = read-out: urokinase plasminogen activator (uPA), PLAU (gene 5328); assay: BSK_KF3CT_uPA: BioMAP Diversity Plus: KF3CT Assay for urokinase plasminogen activator (uPA) Biomarker Activity (AID 2283075); settings: primary human keratinocytes with fibroblasts; actives raise or lower the signal
# Procedure, shortened: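 Primary human keratinocyte/foreskin fibroblast co-culture exposed to chemical; uPA measured by ELISA at 24 h. Bidirectional fit versus DMSO, with parallel SRB total-protein staining for cytotoxicity.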
# CD40, CD40 (gene 958) = assay: BSK_LPS_CD40: BioMAP Diversity Plus: LPS Assay for CD40 Biomarker Activity (AID 2283076); settings: primary human HUVEC with PBMC; actives raise or lower the signal
# Procedure, shortened: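 In the LPS system of human endothelial cells with peripheral blood mononuclear cells, CD40 levels were read by ELISA 24 h post-treatment. Signal changes in either direction were fitted against the DMSO baseline, with parallel SRB protein staining.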
# [5] = read-out: E-selectin (Homo sapiens) (UniProt P16581); assay: BSK_LPS_Eselectin: BioMAP Diversity Plus: LPS Assay for Eselectin Biomarker Activity (AID 2283077); settings: primary human HUVEC with PBMC; actives raise or lower the signal
# Procedure, shortened: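 E-selectin ELISA on LPS-stimulated endothelial cell/PBMC co-cultures, read 24 h post-treatment; gains and losses fitted against DMSO. Parallel SRB staining (0.1% SRB after 10% TCA fixation, 560 nm) flags overt cytotoxicity.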
# [6] = read-out: Interleukin-8 (IL8), CXCL8 (gene 3576); assay: BSK_LPS_IL8: BioMAP Diversity Plus: LPS Assay for Interleukin-8 (IL8) Biomarker Activity (AID 2283078); settings: primary human HUVEC with PBMC; actives raise or lower the signal
# Procedure, shortened: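 ELISA read-out of IL-8 after 24 h chemical treatment of LPS-activated endothelial/PBMC human primary co-cultures. Changes either up or down relative to DMSO; overt cytotoxicity checked by sulforhodamine B staining in parallel wells.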
# [7] = BSK_LPS_SRB: Viability Assessment in the BioMAP Diversity Plus: LPS Assay (AID 2283079); settings: primary human HUVEC with PBMC;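 note: total protein by sulforhodamine B absorbance as a cytotoxicity measure; measured one day after compound addition; fitted in both directions against DMSO so loss or gain of signal counts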
# Procedure, shortened: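 SRB viability endpoint: cells fixed with 10% TCA, stained with 0.1% SRB, read at 560 nm, 24 h post-dose. HUVEC/PBMC co-culture; signal change in either direction scored relative to DMSO.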
# [8] = read-out: Interleukin-1 alpha (IL1a), IL1A (gene 3552); assay: BSK_LPS_IL1a: BioMAP Diversity Plus: LPS Assay for Interleukin-1 alpha (IL1a) Biomarker Activity (AID 2283080); settings: primary human HUVEC with PBMC; actives raise or lower the signal
# Procedure, shortened: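 Readout is IL-1a level by ELISA, 24 h post-dose, fitted as gain or loss relative to DMSO. System: LPS-activated human primary co-culture of vascular endothelium and peripheral blood mononuclear cells, with parallel SRB total-protein cytotoxicity.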
# [9] = read-out: Monocyte Chemoattractant Protein-1 (MCP1), CCL2 (gene 6347); assay: BSK_LPS_MCP1: BioMAP Diversity Plus: LPS Assay for Monocyte Chemoattractant Protein-1 (MCP1) Biomarker Activity (AID 2283081); settings: primary human HUVEC with PBMC; actives raise or lower the signal;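 for AC50: secreted MCP-1 protein quantified by ELISA in culture supernatant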
# Procedure, shortened: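 Secreted MCP-1 read by ELISA at 24 h post-dosing in an LPS-activated co-culture of endothelial cells with peripheral blood mononuclear cells. Fits run in both directions, DMSO as baseline; parallel SRB staining tracks overt cytotoxicity.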
# E-selectin (Homo sapiens), sequence (P16581 whole entry, looked up): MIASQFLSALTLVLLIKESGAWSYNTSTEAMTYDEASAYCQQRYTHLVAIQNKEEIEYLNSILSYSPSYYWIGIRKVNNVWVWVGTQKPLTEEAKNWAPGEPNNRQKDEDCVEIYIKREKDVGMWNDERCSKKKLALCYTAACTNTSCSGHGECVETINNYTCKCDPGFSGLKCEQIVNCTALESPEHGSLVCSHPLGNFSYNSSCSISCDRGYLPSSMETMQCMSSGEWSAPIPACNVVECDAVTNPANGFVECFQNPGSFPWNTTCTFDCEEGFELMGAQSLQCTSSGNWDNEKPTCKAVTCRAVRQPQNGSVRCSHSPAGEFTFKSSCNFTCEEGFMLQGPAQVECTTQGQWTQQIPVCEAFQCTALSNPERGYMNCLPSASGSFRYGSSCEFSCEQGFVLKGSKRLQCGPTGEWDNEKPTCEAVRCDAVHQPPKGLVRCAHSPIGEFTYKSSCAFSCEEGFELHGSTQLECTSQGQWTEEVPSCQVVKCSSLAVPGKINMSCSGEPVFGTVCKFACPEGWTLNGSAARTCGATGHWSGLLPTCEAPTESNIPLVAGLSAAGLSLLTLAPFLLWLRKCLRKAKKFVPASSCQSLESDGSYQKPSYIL
smiles,measurement,setting,value
CC[C@H](C)[C@H]1O[C@]2(C=C[C@@H]1C)C[C@@H]1C[C@@H](C/C=C(\C)[C@@H](O[C@H]3C[C@H](OC)[C@@H](O[C@H]4C[C@H](OC)[C@@H](O)[C@H](C)O4)[C@H](C)O3)[C@@H](C)/C=C/C=C3\CO[C@@H]4[C@H](O)C(C)=C[C@@H](C(=O)O1)[C@]34O)O2 (tested in a mixture with another compound),AC50,[1],31.7 µM (active)
same,AC50,[2],7.59 µM (active)
same,AC50,[3],5.77 µM (active)
same,AC50,[4],15.5 µM (active)
same,AC50,"CD40, CD40 (gene 958)",6.65 µM (active)
same,AC50,[5],9.62 µM (active)
same,AC50,[6],5.94 µM (active)
same,AC50,[7],6.41 µM (active)
same,AC50,[8],6.51 µM (active)
same,AC50,[9],8.83 µM (active)
Clc1ccccc1-c1nnc(-c2ccccc2Cl)nn1,outcome,[1],inactive
same,outcome,[2],inactive
same,outcome,[3],inactive
same,outcome,[4],inactive
same,outcome,"CD40, CD40 (gene 958)",inactive
same,outcome,[5],inactive
same,outcome,[6],inactive
same,outcome,[7],inactive
same,outcome,[8],inactive
same,outcome,[9],inactive
C#CCN1C(=O)COc2cc(F)c(N3C(=O)C4=C(CCCC4)C3=O)cc21,outcome,[1],inactive
same,outcome,[2],inactive
same,outcome,[3],inactive
same,outcome,[4],inactive
same,outcome,"CD40, CD40 (gene 958)",inactive
same,outcome,[5],inactive
same,outcome,[6],inactive
same,outcome,[7],inactive
same,outcome,[8],inactive
same,outcome,[9],inactive
O=C(NC(=O)c1c(F)cccc1F)Nc1ccc(OC(F)(F)C(F)OC(F)(F)F)c(Cl)c1 (centres undefined),outcome,[1],inactive
same,outcome,[2],inactive
same,outcome,[3],inactive
same,outcome,[4],inactive
same,outcome,"CD40, CD40 (gene 958)",inactive
same,outcome,[5],inactive
same,outcome,[6],inactive
same,outcome,[7],inactive
same,outcome,[8],inactive
same,outcome,[9],inactive
Oc1cc(Cl)ccc1Oc1ccc(Cl)cc1Cl,AC50,[1],18.5 µM (active) [middle of 4 runs]
same,AC50,[2],36.6 µM (active) [middle of 4 runs]
same,AC50,[3],15.2 µM (active) [middle of 4 runs]
same,AC50,[4],31 µM (active) [middle of 4 runs]
same,AC50,"CD40, CD40 (gene 958)",12.3 µM (active) and 9.21 µM (active) and 12.1 µM (active)
same,AC50,[5],15.6 µM (active) [middle of 4 runs]
same,AC50,[6],27.6 µM (active) [middle of 4 runs]
same,AC50,[7],17.1 µM (active) and 19.7 µM (active) and 18.7 µM (active)
same,AC50,[8],14.3 µM (active) and 14.6 µM (active) and 29 µM (active)
same,AC50,[9],19.9 µM (active) [middle of 4 runs]
COP(=S)(OC)Oc1ccc([N+](=O)[O-])cc1,outcome,[1],inactive
same,outcome,[2],inactive
same,outcome,[3],inactive
same,outcome,[4],inactive
same,AC50,"CD40, CD40 (gene 958)",20 µM (active)
same,outcome,[5],inactive
same,outcome,[6],inactive
same,AC50,[7],10.5 µM (active)
same,outcome,[8],inactive
same,outcome,[9],inactive
CNC(=O)Oc1cccc(N=CN(C)C)c1,outcome,[1],inactive
same,outcome,[2],inactive
same,outcome,[3],inactive
same,outcome,[4],inactive
same,AC50,"CD40, CD40 (gene 958)",13.5 µM (active)
same,AC50,[5],20 µM (active)
same,AC50,[6],20 µM (active)
same,outcome,[7],inactive
same,outcome,[8],inactive
same,outcome,[9],inactive
O=C1c2ccccc2C(=O)N1SC(Cl)(Cl)Cl,outcome,[1],inactive
same,outcome,[2],inactive
same,outcome,[3],inactive
same,outcome,[4],inactive
same,outcome,"CD40, CD40 (gene 958)",inactive
same,outcome,[5],inactive
same,outcome,[6],inactive
same,AC50,[7],0.303 µM (active)
same,outcome,[8],inactive
same,outcome,[9],inactive
CC(C)(C)C(O)C(Oc1ccc(Cl)cc1)n1cncn1 (centres undefined),outcome,[1],inactive
same,outcome,[2],inactive
same,outcome,[3],inactive
same,outcome,[4],inactive
same,outcome,"CD40, CD40 (gene 958)",inactive
same,outcome,[5],inactive
same,outcome,[6],inactive
same,outcome,[7],inactive
same,outcome,[8],inactive
same,outcome,[9],inactive
COC(=O)c1ccccc1CS(=O)(=O)NC(=O)Nc1nc(OC)cc(OC)n1,outcome,[1],inactive
same,outcome,[2],inactive
same,outcome,[3],inactive
same,outcome,[4],inactive
same,outcome,"CD40, CD40 (gene 958)",inactive
same,outcome,[5],inactive
same,outcome,[6],inactive
same,outcome,[7],inactive
same,outcome,[8],inactive
same,outcome,[9],inactive
CCC(C)Nc1c([N+](=O)[O-])cc(C(C)(C)C)cc1[N+](=O)[O-] (centres undefined),outcome,[1],inactive
same,outcome,[2],inactive
same,outcome,[3],inactive
same,outcome,[4],inactive
same,AC50,"CD40, CD40 (gene 958)",31.9 µM (active)
same,AC50,[5],14.6 µM (active)
same,outcome,[6],inactive
same,AC50,[7],20 µM (active)
same,outcome,[8],inactive
same,outcome,[9],inactive
COc1nn(CSP(=S)(OC)OC)c(=O)s1,outcome,[1],inactive
same,outcome,[2],inactive
same,outcome,[3],inactive
same,outcome,[4],inactive
same,outcome,"CD40, CD40 (gene 958)",inactive
same,AC50,[5],4.79 µM (active)
same,outcome,[6],inactive
same,outcome,[7],inactive
same,outcome,[8],inactive
same,outcome,[9],inactive
Cc1[nH]c(=O)n(C(C)(C)C)c(=O)c1Cl,outcome,[1],inactive
same,outcome,[2],inactive
same,outcome,[3],inactive
same,outcome,[4],inactive
same,outcome,[5],inactive
same,outcome,[6],inactive
same,outcome,[7],inactive
same,outcome,[8],inactive
same,outcome,[9],inactive
